Bioassay records (PubChem)
The list is not random: actives were taken first. Their share in the collection is about 14%.
Pf growth 96h: P. falciparum growth inhibition at 96 hour, primary screen for plastid delayed-death inhibitors; P. falciparum luciferase reporter growth, 96 h; Potency, µM (series often up to 28.7 µM), inactives show at the highest dose activity change, negative = inhibition, hits mostly inhibitors; hit rate 6.9% among 320,000; also: potency is read from the fitted curve at half-maximal effect
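Readout is luminescence from an integrated firefly luciferase in P. falciparum. Red cells, 2% hematocrit and 0.05% parasitemia final, were cultured with compound through two parasite generations (96 hours) at 37 C, 5% CO2.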
Pf growth 48h: inhibits P. falciparum growth in the first generation, 48 h; Potency, µM (top dose mostly 28.7 µM), for inactives: at the top dose activity change, negative = inhibition, most hits filed as inhibitors; AID 504832; hit rate 5.9% among 310,000; P. falciparum luciferase growth in erythrocytes, 48 h; also: potency is read from the fitted curve at half-maximal effect
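Compounds are pin-transferred into medium, infected erythrocytes (2% hematocrit, 0.1% parasitemia final) are added, and plates sit one parasite generation at 37 C in 5% CO2. Detection reagent is then added and luminescence measured.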
Sm TGR inh: blocks Schistosoma mansoni thioredoxin glutathione reductase; Q962Y6; purified TGR, DTNB reduction, TNB absorbance 405 nm; Potency, µM (highest dose often 114 µM), inactives show at the highest dose activity change, negative = inhibition, most hits filed as inhibitors; hit rate 3% among 360,000; AID 485364; also: potency is read from the fitted curve at half-maximal effect; nearly all actives have a fitted effect of over 60% in size
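Kinetic colorimetric format: TGR-catalysed, NADPH-driven DTNB reduction monitored via TNB absorbance. Enzyme dispensed at 20 nM; compound exposure 15 min at room temperature before reaction start.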
FBPA Giardia inh: blocks Giardia fructose-bisphosphate aldolase activity | AID 2451 | purified Giardia FBPA | Potency, µM (top dose mostly 59.6 µM), for the others: at the highest dose activity, negative = inhibition, usual class: inhibitors | A8B2U2 | hit rate 0.71% among 290,000; also: potency is read from the fitted curve at half-maximal effect; nearly all actives have a fitted effect of over 55% in size
Target sequence (A8B2U2 whole entry, looked up): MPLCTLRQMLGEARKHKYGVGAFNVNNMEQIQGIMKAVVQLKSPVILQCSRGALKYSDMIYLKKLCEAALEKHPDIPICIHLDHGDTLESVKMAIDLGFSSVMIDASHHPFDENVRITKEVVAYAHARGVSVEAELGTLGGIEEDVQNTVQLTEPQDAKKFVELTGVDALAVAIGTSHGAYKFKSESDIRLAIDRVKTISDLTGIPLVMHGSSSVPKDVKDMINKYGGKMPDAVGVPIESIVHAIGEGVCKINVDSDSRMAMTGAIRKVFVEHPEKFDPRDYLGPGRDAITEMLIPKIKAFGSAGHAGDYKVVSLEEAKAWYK
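Giardia FBPA (40 nM reagent) was preincubated 10 min at RT with compound (up to 57.5 uM final), then substrate plus GAPDH/TPI/NAD/arsenate coupling system with diaphorase/resazurin was added; resorufin fluorescence (525/598 nm) was read after 20 min.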
HCMV inh: human cytomegalovirus inhibition. HFF cells, HCMV-luciferase reporter, 72 h; hits give low values. activity change, negative = inhibition, % at 57.5 µM. hit rate 4.5% among 410,000; in the data active = activity change below about -60%; inconclusive = no clear call, values can overlap the other calls; inactive = above about -39%
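Inhibition of viral replication was scored as loss of reporter luminescence in HFFs infected with HCMV-luciferase (MOI 1 PFU/cell) for 72 h; compounds tested at 2 doses, normalized to buffer and Salinomycin controls.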
* = called active by the depositor; u = inconclusive; x = no result given; [ ] = remark or other dose. Unless noted, calls follow the shape of the dose curve; as a rule, active = well fitted curve in the direction sought with a large enough effect; inconclusive = small, poorly fitted or top-dose-only effect, or another doubt; inactive = no such curve, though single readings can be large; an effect the other way counts as inactive or inconclusive. % is scaled to controls: 0 for no effect and ±100 for the full control effect.

SMILES	Pf growth 96h	Pf growth 48h	Sm TGR inh	FBPA Giardia inh	HCMV inh
CC(C)(C)NC(=O)CN1CCN(C(=O)CCl)CC1	-22%	u	45µM*	-11%	-63*
CC(C)(C)Cc1nnc(NC(=O)CCc2ccccc2)s1	-24%	49%	-2%	7%	74
Cc1cc(C)cc(Nc2cc(C)nc3nc(-c4ccco4)nn23)c1	x	x	-32%	x	-17
COc1cccc(N2CCN(c3c(C#N)c(C(F)(F)F)nn3C)CC2)c1	x	u	17%	-4%	-94*
O=C(Nc1ccc(-c2cn3ccsc3n2)cc1)c1ccc(F)c(S(=O)(=O)N2CCOCC2)c1	9.3µM*	0%	-18%	3%	u
C[C@H](CO)N1C[C@H](C)[C@@H](CN(C)C(=O)Nc2ccc(C(F)(F)F)cc2)Oc2c(NS(=O)(=O)c3ccccc3)cccc2C1=O	x	x	x	x	-6
Cc1ccc(Cl)cc1NC(=S)N(Cc1ccccc1)Cc1cccnc1	-28%	10µM*	15%	-5%	-17
CCCCCCN1Cc2ccccc2C1	8%	34%	8%	-1%	-17
O=C(O)CCc1ccc(-c2cccs2)n1-c1ccc(C(=O)O)cc1	u	x	7.9µM*	3%	-6
Cc1c(C)c2c(c(C)c1OC(=O)c1cccnc1)CC[C@@](C)(CCC[C@H](C)CCC[C@H](C)CCCC(C)C)O2	12%	5%	x	-1%	x
COc1ccccc1-c1cnc(C(O)c2ccc(SC)cc2)[nH]1 (stereo unspecified)	x	x	x	x	14
COCCN(CC(=O)Nc1cccc(C)c1C)C(=O)c1oc2c(Cl)cccc2c1C	u	9.3µM*	-3%	x	0
O=C1ON=C(c2ccccc2)/C1=C/c1ccccc1	u	50%	u	-15%	10
COc1ccccc1C(=O)NCC(=O)NNC(=O)c1cccs1	x	x	x	x	-12
CCC(CC)=NNc1cccc([N+](=O)[O-])c1	u	u	-23%	-1%	-34
CC(C)NC(=S)N=Nc1c(O)[nH]c2ccc(C(C)C)cc12	u	8.3µM*	3%	6%	-16
CCc1ccccc1NC(=O)c1ccc(F)c(S(=O)(=O)N2CCN(c3ccccc3OC)CC2)c1	x	x	-4%	x	-62*
CC(C)CN1C(=O)/C(=C/c2ccco2)NC1=S	-9%	-4%	32µM*	u	-39
CCOc1ccc(-c2cccc(NS(=O)(=O)c3cccc([N+](=O)[O-])c3)c2)nn1	x	x	x	x	55
CC(=O)Nc1ccc(S(=O)(=O)Nc2cccc(NC(=O)c3ccco3)c2)cc1	21%	-2%	0%	1%	-71*
CCCN1CCN(CCCNC(=O)c2cc3c(Cl)nc4ccccc4c3s2)CC1	x	x	-2%	x	-80*
CSCCC(c1nnnn1C1CCCCC1)N1CCC(n2c(=O)[nH]c3ccccc32)CC1 (stereo unspecified)	x	x	x	x	-93*
Cc1ccc(S(=O)(=O)NN=CC2(c3ccccc3)CC2)cc1	x	x	x	x	-26
Cc1ccc(/C=C2\SC(=S)N(CCCC(=O)NC3CCCC3)C2=O)cc1	u	-19%	5%	3%	-61*
COc1ccc(C(C(=O)NCc2ccccc2)N(C(=O)c2snc(C(N)=O)c2N)c2ccccc2OC)cc1 (stereo unspecified)	-15%	5.2µM*	3%	-13%	u
SMILES	Pf growth 96h	Pf growth 48h	Sm TGR inh	FBPA Giardia inh	HCMV inh
Cc1ccc(NC(=O)C(C)N2CCCC2)cc1Cl (stereo unspecified)	55%	-18%[5.75 µM]	4%	-4%	u
CCOCCn1c(C(C)O)nc2ccccc21 (stereo unspecified)	3.7µM*	25%	2%	-3%	4
COCCCNC(=O)c1cccn2c(=O)c3cc4ccccc4cc3nc12	55%	69%	0%	u	-81*
COc1ccc(Cl)cc1C(=O)Nc1ccc(-c2nnc3n2CCCCC3)cc1	x	x	6%	x	-21
C/C(=N\Nc1nc2ccccc2[nH]1)c1ccc2c(c1)OCCO2	u	3.7µM*	-1%	-7%	-3
CCOCCCNC(=O)c1c[nH]c2ccc(S(=O)(=O)Nc3cccc(OC)c3)cc2c1=O	u	u	-4%	15%	-12
CC1(C)CC(=O)C(N=Nc2cccc([N+](=O)[O-])c2)=C(O)C1	33%	9%	u	2%	10
Cc1ccc(-c2nnc(N3CCCCC3)c3ccccc23)cc1S(=O)(=O)NCC1CCCO1 (stereo unspecified)	x	4.7µM*	-16%	1%	u
CCC(C(=O)NCCc1c[nH]c2cc(OC)ccc12)c1ccccc1 (stereo unspecified)	-18%	-19%	13%	2%	26
CC(C)CC(=O)N1CCN(C(=O)c2ccc(-c3ccccc3)cc2)CC1	59%	-16%	-9%	5%	-16
COc1ccccc1Nc1nn2c(=O)c3ccc(C(=O)N4CCCC(C)C4)cc3nc2s1 (stereo unspecified)	6%	8.3µM*	-4%	10%	-40
CCC1CCCCN1C(=O)CSc1nc2c([nH]c3ccccc32)c(=O)n1-c1cccc(OC)c1 (stereo unspecified)	x	x	-1%	x	-91*
Cc1noc(C)c1CSCC(=O)Nc1cc(C(F)(F)F)ccc1N1CCCCC1	u	4.7µM*	0%	x	-14
CC1CCCN(C(=O)c2ccc([N+](=O)[O-])o2)C1 (stereo unspecified)	u	13µM*	-8%	-2%	-33
O=C(Nc1ccc([N+](=O)[O-])cc1)C1CC1(c1ccccc1)c1ccccc1 (stereo unspecified)	u	12µM*	-3%	-7%	35
Cc1cc(Cl)ccc1NC(=O)CCC(=O)N/N=C/c1cc([N+](=O)[O-])ccc1O	u	u	4%	12%	21
C#Cc1ccc(NC(=O)C2(C)CCN2C(=O)C/C=C/c2ccccc2)cc1 (stereo unspecified)	x	x	x	x	-21
COc1ccc(-n2ncc3c(N(C)C4CCCCC4)ncnc32)cc1	0%	145%	4%	-2%	-88*
Cc1ccc(S(=O)(=O)N2CC3CCCN3c3ccc(C(F)(F)F)cc32)cc1 (stereo unspecified)	u	10µM*	-20%	-4%	-19
